Holding throughout (assay type): functional
The target in experiment [1] is Solute carrier family 2, facilitated glucose transporter member 1 (Homo sapiens) (UniProt P11166). Description: ST_JUDE_LEISH: Cytotoxicity at 2uM final concentration against transgenic Leishmania Mexicana promastigotes LmGLUT1 that are glucose transport deficient and complemented with the human glucose transporter GLUT1. Activity is measured by DNA content using SYBR green in vitro.

Experiment [2] concerns the target Hexose transporter 1 (Plasmodium falciparum) (UniProt O97467). The experiment is described as follows: ST_JUDE_LEISH: Cytotoxicity at 2uM final concentration against transgenic Leishmania Mexicana promastigotes LmPfHT that are glucose transport deficient and complemented with the Plasmodium falciparum hexose transporter. Activity is measured by DNA content using SYBR green in vitro.

In experiment [3] the target is Glucose transporter (Leishmania mexicana) (UniProt O61059). The experiment is described as follows: ST_JUDE_LEISH: Cytotoxicity at 2uM final concentration against transgenic Leishmania Mexicana promastigotes LmGT2 that are glucose transport deficient and complemented with the L. Mexicana glucose transporter 2. Activity is measured by DNA content using SYBR green in vitro.

The structures appear in SMILES notation.

Solute carrier family 2, facilitated glucose transporter member 1 (Homo sapiens), sequence (P11166 whole entry): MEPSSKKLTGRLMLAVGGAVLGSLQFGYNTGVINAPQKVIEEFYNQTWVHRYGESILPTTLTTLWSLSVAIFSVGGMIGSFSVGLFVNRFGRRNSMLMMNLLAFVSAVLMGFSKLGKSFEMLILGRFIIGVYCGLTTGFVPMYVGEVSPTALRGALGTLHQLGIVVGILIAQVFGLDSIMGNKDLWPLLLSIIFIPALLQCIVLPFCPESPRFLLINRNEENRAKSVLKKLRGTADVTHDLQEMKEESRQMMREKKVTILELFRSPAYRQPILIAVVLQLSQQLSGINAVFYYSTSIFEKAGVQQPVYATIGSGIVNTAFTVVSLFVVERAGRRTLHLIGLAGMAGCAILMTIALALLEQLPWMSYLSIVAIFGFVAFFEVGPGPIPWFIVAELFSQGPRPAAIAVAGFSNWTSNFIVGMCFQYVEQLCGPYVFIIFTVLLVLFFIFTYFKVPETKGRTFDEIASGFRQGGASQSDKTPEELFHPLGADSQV

Turning to `Cc1cccc(CN2CCC(Oc3ccc(NC(=O)c4cccs4)cc3Cl)CC2)n1`, the inhibition in experiment [1] was 5.76%; in experiment [2], 3.92%; in experiment [3], 2.69%.
On the same counts, the results for `Cc1cc(Cl)ccc1NC(=O)NCCCCCN1CCC(c2c[nH]c3ccccc23)CC1` are 11.4%, 14.9% and 10.4%.
Consider `O=[N+]([O-])c1cccc(C(Nc2ccccn2)c2ccc3cccnc3c2O)c1` (stereo not drawn), for which the inhibition in experiment [1] worked out at 4.63%; in experiment [2], 5.86%; in experiment [3], 4.17%.
Turning to `c1ccc(COc2ccnc(NCCCOc3cccc(CN4CCCCC4)c3)c2)cc1`, the inhibition was 1.52% in experiment [1], 1.04% in experiment [2] and -0.05% in experiment [3].
On the same counts, the results for `CC(C)CNCc1cccc(-c2ccc(CNC3CCN(Cc4ccccc4)CC3)cc2)c1` are 6.62%, 7.43% and 4.78%.
With `O=C(NC1CCN(CC2(c3ccccc3F)CCCC2)CC1)c1cc[nH]n1`, the inhibition is 4.33% in experiment [1], 1.54% in experiment [2] and 1.89% in experiment [3].
For `OCCN1CCN(Cc2cccc(-c3ccc(-c4nc5cc(C(F)(F)F)ccc5[nH]4)cc3)c2)CC1`, in that order: 5.08%, 3.3% and 2.62%.
On the same counts, the results for `O=C(Nc1ccc(Cn2nc(Cl)c(N3CCCNCC3)cc2=O)cc1)c1ccc(-c2ccccc2)cc1` are 7.36%, 5.68% and 4.52%.
For `CCCCCC1c2[nH]c3ccccc3c2CCN1C(=O)OCc1ccccc1` (stereo not drawn), in that order: 7.38%, 6.98% and 7.22%.
Turning to `CC(CNc1nc(NCC(c2ccccc2)c2ccccc2)c2nc[nH]c2n1)c1ccccc1` (stereo not drawn), the inhibition was 3.92% in experiment [1], 5% in experiment [2] and 3.73% in experiment [3].
For `OC1CCCN(Cc2cccc(-c3ccc(-c4nc5ccccc5[nH]4)cc3)c2)C1` (stereo not drawn), in that order: 3.91%, 5.45% and -2.43%.
On the same counts, the results for `CCCCC(=O)Nc1ccc(Nc2nc(C)cc(N3CCCC3)n2)cc1` are 2.54%, 3.88% and 3.88%.
For `CN(C)CCN1CCN(CCCN2c3ccccc3Sc3ccc(C(F)(F)F)cc32)CC1`, in that order: 3.37%, 3.77% and 3.66%.
As for `Cc1nc(-c2cccc(Nc3nccc(NCC(O)c4ccccc4)n3)c2)cs1` (stereo not drawn), the inhibition in experiment [1] is 1.43%; in experiment [2], 0.76%; in experiment [3], 2.14%.
For `CC(C)n1ncc2c3c(N)nc(N)nc3ccc21`, in that order: 1.85%, 1.69% and 2.51%.
Take `Cc1c(Cc2ccccc2)c(=O)oc2c(C)c3c(cc12)CN(CC(C)c1ccccc1)CO3` (stereo not drawn): the values for the inhibition in experiment [1], in experiment [2] and in experiment [3] were 4.3%, 4.73% and 5.8%, respectively.
On the same counts, the results for `N#Cc1cccc(NC(=O)Nc2ccc3c(c2)CCN(C2CCC2)CC3)c1` are 5.45%, 4.43% and 4.94%.
For `CCOc1ccc(C(=O)Nc2cc3c(c(C(F)(F)F)c2)CCNC3)cc1Cl`, in that order: 7.38%, 4.16% and 5.38%.
On the same counts, the results for `CC(C)N1CCN(C(=O)c2ccc(CNCCCN3CCN(c4cccc(Cl)c4Cl)CC3)s2)CC1` are 1.17%, 1.06% and -0.54%.
As for `FC(F)(F)c1ccc2[nH]ccc(=NN=CC=Cc3ccccc3)c2c1`, the figures for the inhibition in experiment [1], in experiment [2] and in experiment [3] were 0.22%, 0.25% and 4.34%, respectively.
On the same counts, the results for `Cc1cc(CN2CCC(N3CC(c4ccccc4)(c4ccccc4)OC3=O)C2)ccc1O` (stereo not drawn) are 4.14%, 3.7% and 8.06%.
For `CC(C)CNC(=O)c1cncc(-c2ccc(CN(C)C3CCN(C)CC3)cc2)c1`, the inhibition in experiment [1] is 4.89%; in experiment [2], 5.48%; in experiment [3], 1.87%.
On the same counts, the results for `CN(C)CC(=O)Nc1ccc(-c2ccc3ccnc(N)c3c2)cc1` are 13.7%, 24.3% and 5.49%.
On the same counts, the results for `Cc1ccc(NC(=O)NC2CCN(c3ccnc4cc(Cl)ccc34)C2)cc1` (stereo not drawn) are 0.94%, 4.46% and 2.34%.
For `Cc1cccc(CNc2nc(C)cc(N[C@@H](Cc3ccccc3)C(=O)NC3CCCC3)n2)c1`, in that order: 16.1%, 12.4% and 7.72%.
As to `O=C(c1ccco1)c1cn(CCOc2ccccc2)c2ccccc12`, the inhibition in experiment [1] was 1.36%; in experiment [2], 1.5%; in experiment [3], -0.07%.
As for `Cc1cc(Nc2ccc3ccccc3c2)n2ncnc2n1`, the inhibition is -0.63% in experiment [1], -3.58% in experiment [2] and -1.18% in experiment [3].
On the same counts, the results for `CS(=O)(=O)c1ccc(CNCc2cccc(-c3cccc(-c4nc5ccccc5[nH]4)c3)c2)cc1` are 2.3%, 0.28% and -2.15%.
On the same counts, the results for `O=C(Nc1ccccc1)N(Cc1cccc(-c2ccc(CNCCc3ccccc3)cc2)c1)C1CCN(Cc2ccccc2)CC1` are 0.46%, -0.56% and 0.13%.
As for `N=C(N)c1ccc(-c2cc3ccc(C(=N)N)cc3[nH]2)cc1`, the inhibition in experiment [1] stood at 62.9%; in experiment [2] it was 62.2%; in experiment [3], 52.2%.
For `COC1CCC(C(=O)Nc2ccc(-c3cccc(-c4nc5cccc(C)c5[nH]4)c3)cc2)CC1` (stereo not drawn), in that order: 6.31%, 4.3% and 3.5%.
On the same counts, the results for `CCCOc1ccc(C(F)(F)F)cc1NC(=O)c1nc2nc(C)cc(C)n2n1` are 6.01%, 5.05% and 1.31%.
On the same counts, the results for `O=C(NCCCCN1CCC(c2ccc3c(c2OC(=O)c2ccc(NC(=O)c4ccc(Cl)cc4)cc2)CCCC3)CC1)c1ccc(NC(=O)c2ccc(Cl)cc2)cc1` are 3.25%, 0.15% and 3.18%.
With `CC(C)CSc1cc(C(=O)Nc2cc(Cl)ccc2O)ccn1`, the inhibition in experiment [1] was -0.74%; in experiment [2] it was -0.12%; in experiment [3] it was -2.72%.
Consider `O=C(Nc1ccc(-c2ccccc2)c(OCCN2CCNCC2)c1)c1ccc(-c2ccc(Cl)cc2)cc1`, for which the inhibition in experiment [1] is 3.89%; in experiment [2], 5.96%; in experiment [3] it was 3.11%.
On to `O=C(/C=C/c1ccc([N+](=O)[O-])cc1)N1CCC(NS(=O)(=O)c2ccc(Br)cc2)CC1`, for which the inhibition in experiment [1] was -0.08%; in experiment [2] it was 1.13%; in experiment [3], 1.17%.

These data come from ChEMBL document CHEMBL3433997, “St. Jude Leishmania screening dataset” (2016).
